For 14 compounds, Potency results are on record in PubChem BioAssay (NCATS).

The structures appear in SMILES notation. Inconclusive results are not listed. Active and inactive are the calls of the source. The call rests on the fitted dose curve; in most records, active means well fitted curve in the direction sought with a large enough effect; inconclusive means small, poorly fitted or top-dose-only effect, or another doubt; inactive means no such curve, though single readings can be large; an effect the other way counts as inactive or inconclusive.

A short description of assay [1]: qHTS of pediatric cancer cell lines to identify multiple opportunities for drug repurposing: Primary screen for BT-37 cells (AID 1347094). Further: potency means the concentration at half of the fitted maximal effect. The method in brief: (§1)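 Luminescence from CellTiter-Glo served as readout of metabolically active cells after 48 h compound exposure. Titrations: MIPE 11-point, from 0.78 nM; NPC 8-point, from 0.59 nM (final). Concentration-response curves came straight from the primary screen.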

Assay [2] in a line: qHTS of pediatric cancer cell lines to identify multiple opportunities for drug repurposing: Primary screen for NB-EBc1 cells (AID 1347095). Further: potency means the concentration at half of the fitted maximal effect. The method in brief: as §1
A short description of assay [3]: qHTS of pediatric cancer cell lines to identify multiple opportunities for drug repurposing: Primary screen for U-2 OS cells (AID 1347096). Further: nearly all actives have a fitted effect of over 50% in size. An outline of the steps:
(§2)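 Cells (500-1,000/well) rested 5 h, then received compounds for 48 h; metabolically active cells were measured by CellTiter-Glo luminescence. Final concentrations spanned up to 46 µM (MIPE, 11-point) or 0.59 nM-46 µM (NPC, 8-point) in primary screens, 11-point in follow-ups.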

The nature of assay [4]: qHTS of pediatric cancer cell lines to identify multiple opportunities for drug repurposing: Primary screen for Saos-2 cells (AID 1347097). Further: nearly all actives have a fitted effect of over 40% in size. Further: potency means the concentration at half of the fitted maximal effect. The method in brief: as §1
A short description of assay [5]: qHTS of pediatric cancer cell lines to identify multiple opportunities for drug repurposing: Primary screen for LAN-5 cells (AID 1347100). Further: potency means the concentration at half of the fitted maximal effect. The method in brief:
as §2

Assay [6] can be described thus: qHTS of pediatric cancer cell lines to identify multiple opportunities for drug repurposing: Primary screen for Rh18 cells (AID 1347102). Further: nearly all actives have a fitted effect of over 65% in size. Further: potency means the concentration at half of the fitted maximal effect. The method in brief: as §2
Assay [7] is described as follows: qHTS of pediatric cancer cell lines to identify multiple opportunities for drug repurposing: Primary screen for RD cells (AID 1347104). Further: nearly all actives have a fitted effect of over 55% in size. Further: potency means the concentration at half of the fitted maximal effect. An outline of the steps:
as §1

The nature of assay [8]: qHTS of pediatric cancer cell lines to identify multiple opportunities for drug repurposing: Primary screen for MG 63 (6-TG R) cells (AID 1347105). Further: nearly all actives have a fitted effect of over 50% in size. Further: potency means the concentration at half of the fitted maximal effect. The method in brief:
as §1

The nature of assay [9]: qHTS of pediatric cancer cell lines to identify multiple opportunities for drug repurposing: Primary screen for control Hh wild type fibroblast cells (AID 1347106).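 Further: series mostly up to about 46 µM; a drop in luminescence marks cytotoxicity and a rise apparent proliferation; nearly all actives have a fitted effect of over 55% in size.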 The method in brief: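 Cells (500-1,000/well) in growth media were settled 5 h at 37 degrees C, then given compounds for 48 h. Viability was read as CellTiter-Glo luminescence. Primary runs used MIPE at 11 points (0.78 nM-46 µM) and NPC at 8 points (0.59 nM-46 µM); follow-ups used 11 points.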

Assay [10] is described as follows: qHTS of pediatric cancer cell lines to identify multiple opportunities for drug repurposing: Primary screen for Rh30 cells (AID 1347107). Further: series mostly up to about 46 µM; nearly all actives have a fitted effect of over 75% in size. An outline of the steps:
as §2

The nature of assay [11]: qHTS of pediatric cancer cell lines to identify multiple opportunities for drug repurposing: Primary screen for Rh41 cells (AID 1347108). Further: nearly all actives have a fitted effect of over 70% in size. Further: potency means the concentration at half of the fitted maximal effect. The method in brief: as §1
The nature of assay [12]: qHTS of pediatric cancer cell lines to identify multiple opportunities for drug repurposing: Primary screen for BT-12 cells (AID 1347101). Further: nearly all actives have a fitted effect of over 25% in size. Further: potency means the concentration at half of the fitted maximal effect. The method in brief: as §2
Assay [13] can be described thus: qHTS of pediatric cancer cell lines to identify multiple opportunities for drug repurposing: Primary screen for OHS-50 cells (AID 1347103). Further: nearly all actives have a fitted effect of over 40% in size. Further: potency means the concentration at half of the fitted maximal effect. The method in brief: as §2
A short description of assay [14]: qHTS of pediatric cancer cell lines to identify multiple opportunities for drug repurposing: Primary screen for SK-N-SH cells (AID 1347098). Further: nearly all actives have a fitted effect of over 65% in size. Further: potency means the concentration at half of the fitted maximal effect. The method in brief: as §2
Assay [15] is described as follows: qHTS of pediatric cancer cell lines to identify multiple opportunities for drug repurposing: Primary screen for NB1643 cells (AID 1347099). Further: nearly all actives have a fitted effect of over 50% in size. Further: potency means the concentration at half of the fitted maximal effect. An outline of the steps: as §1
A short description of assay [16]: qHTS of pediatric cancer cell lines to identify multiple opportunities for drug repurposing: Confirmatory screen for NB1643 cells (AID 1347109). Further: nearly all actives have a fitted effect of over 45% in size. Further: potency means the concentration at half of the fitted maximal effect. The method in brief:
as §2

Assay [17] is described as follows: qHTS of pediatric cancer cell lines to identify multiple opportunities for drug repurposing: Confirmatory screen for A673 cells (AID 1347110).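 Further: cells exposed to compound for 48 h before the viability read; nearly all actives have a fitted effect of over 65% in size.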 Further: potency means the concentration at half of the fitted maximal effect. The method in brief: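 A673 cells seeded at 500-1,000 cells/well, rested 5 h, then dosed; primary MIPE 11-point (0.78 nM to 46 µM), NPC (0.59 nM to 46 µM); confirmatory 11-point. CellTiter-Glo luminescence after 48 h.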

Assay [18] is described as follows: qHTS of pediatric cancer cell lines to identify multiple opportunities for drug repurposing: Confirmatory screen for SK-N-MC cells (AID 1347111).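 Further: potency means the concentration at half of the fitted maximal effect; cells exposed to compound for 48 h before the readout; nearly all actives have a fitted effect of over 70% in size.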 The method in brief:
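Seed 500-1,000 cells/well; rest 5 h at 37 degrees C. Pin-transfer compounds, 11-point titration. Incubate 48 h. Add CellTiter-Glo, 15 min RT, read luminescence.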

Assay [19] is described as follows: qHTS of pediatric cancer cell lines to identify multiple opportunities for drug repurposing: Confirmatory screen for BT-12 cells (AID 1347112). Further: nearly all actives have a fitted effect of over 55% in size. Further: potency means the concentration at half of the fitted maximal effect. An outline of the steps:
as §2

The nature of assay [20]: qHTS of pediatric cancer cell lines to identify multiple opportunities for drug repurposing: Confirmatory screen for LAN-5 cells (AID 1347113). Further: nearly all actives have a fitted effect of over 65% in size. Further: potency means the concentration at half of the fitted maximal effect. The method in brief: as §2

`CCCCCCCCCCCC(CC1OC(=O)C1CCCCCC)OC(=O)C(CC(C)C)NC=O` (configuration not stated): the Potency entry in [1], in [3], in assay [5], in assay [6], in assay [7] and in assay [8] was “inactive” in each case. Besides, the Potency result in assay [9], in [10] and in assay [11] was “inactive” throughout. Also, the Potency is 18700 nM (active) in [2] and 14.8 µM (active) in [4].
For `C[C@H](NC(=O)Cc1cc(F)cc(F)c1)C(=O)N[C@H](C(=O)OC(C)(C)C)c1ccccc1`, the Potency entry in [1], in assay [2], in assay [3], in assay [4], in [5] and in assay [12] was “inactive” throughout. Moreover, the Potency entry in assay [9] is “inactive”.
Regarding `CN(C)CC[C@H](c1ccc(Cl)cc1)c1ccccn1`, the Potency result in assay [1], in assay [2], in [3], in assay [4], in assay [5] and in assay [12] was “inactive” each time. Moreover, the Potency result in [13], in [8], in [9] and in assay [10] was “inactive” throughout.
As to `C=C[C@@H]1CN2CCC1C[C@H]2[C@H](O)c1ccnc2ccc(OC)cc12` (some centres not stated), the Potency entry in assay [1], in assay [2], in assay [3], in assay [4], in assay [5] and in assay [12] was “inactive” throughout. The Potency result in assay [7], in [8], in assay [9] and in assay [11] was “inactive” throughout.
Consider `COc1cccc2c1C(=O)c1c(O)c3c(c(O)c1C2=O)C[C@@](O)(C(=O)CO)C[C@@H]3O[C@H]1C[C@H](N)[C@@H](O)[C@H](C)O1`, for which the Potency in assay [1] was 0.193 µM (active); in assay [2] it was 118 nM (active); in assay [4], 2.35 µM (active); in assay [14], 0.429 µM (active); in assay [15], 0.662 µM (active); in [5] it was 0.118 µM (active). The Potency in [12] was 0.685 µM (active); in assay [6], 0.469 µM (active); in [13] it was 611 nM (active); in assay [7] it was 0.935 µM (active); in [8] it was 1.48 µM (active); in assay [11], 0.662 µM (active). The Potency in assay [16] is 165 nM (active); in [17], 293 nM (active); in assay [18] it was 0.165 µM (active); in assay [19], 0.585 µM (active); in assay [20], 165 nM (active). The Potency entry in assay [10] was “inactive”.
In the case of `CC(=O)O[C@]1(C(C)=O)CC[C@H]2[C@@H]3C=C(C)C4=CC(=O)CC[C@]4(C)[C@@H]3CC[C@@]21C`, the Potency was 4.32 µM (active) in assay [1]; 2350 nM (active) in assay [2]; 11.8 µM (active) in [4]; 3.04 µM (active) in assay [14]; 2.64 µM (active) in assay [15]; 5.9 µM (active) in [5]. In addition, the Potency is 15.3 µM (active) in assay [12] and 13.2 µM (active) in assay [6].
Consider `COc1cc(N2CCC(C(N)=O)CC2)ccc1Nc1nc(N)c(Cl)c(Nc2ccccc2S(=O)(=O)C(C)C)n1`, for which the Potency result in [1], in assay [3] and in [10] was “inactive” throughout. The Potency in assay [2] is 743 nM (active); in assay [15], 0.526 µM (active); in assay [5], 0.235 µM (active); in assay [13], 61.1 nM (active); in assay [11] it was 0.59 µM (active).
As for `CCCCC(=O)O[C@]1(C(=O)CO)[C@@H](C)C[C@H]2[C@@H]3CCC4=CC(=O)C=C[C@]4(C)[C@@]3(F)[C@@H](O)C[C@@]21C`, the Potency result in [1], in assay [2], in assay [3], in assay [14], in assay [15] and in assay [5] was “inactive” in each case. The Potency entry in assay [12], in assay [6], in [7], in [8], in [9] and in assay [10] was “inactive” each time. The Potency entry in [11], in assay [16], in assay [17], in assay [19] and in assay [20] was “inactive” each time. Further, the Potency in assay [18] was 18.5 µM (active).
As for `Nc1cccc2c1C(=O)N(C1CCC(=O)NC1=O)C2=O` (configuration not stated), the Potency entry in [1], in assay [2], in assay [3], in assay [14], in assay [15] and in assay [5] was “inactive” each time. The Potency entry in assay [6], in assay [13], in assay [7], in assay [8], in [9] and in assay [10] was “inactive” throughout.
For the compound `C[C@@H](Oc1ccc2[nH]nc(C=Cc3cnn(CCO)c3)c2c1)c1c(Cl)cncc1Cl`, the Potency was 24.3 µM (active) in [1]; 93.5 nM (active) in assay [2]; 0.681 µM (active) in [14]; 4.18 µM (active) in assay [5]; 17.2 µM (active) in assay [12]; 5.9 µM (active) in assay [6]. The Potency in assay [13] is 7690 nM (active); in assay [7], 18.7 µM (active); in assay [8] it was 18.7 µM (active); in assay [11], 14.8 µM (active); in [16], 657 nM (active); in [17], 1310 nM (active). The values for the Potency in assay [18], in assay [19] and in assay [20] were 2.61 µM (active), 23.3 µM (active) and 827 nM (active), respectively. In [3], the Potency result is “inactive”.
Turning to `O=C(O)CCCCC(CCSCc1ccccc1)SCc1ccccc1` (configuration not stated), the Potency entry in assay [1], in assay [2], in [3] and in assay [9] was “inactive” each time. Also, the Potency was 10.5 µM (active) in assay [15] and 33.2 µM (active) in assay [7].
For the compound `C=C1CCC2[C@](C)(CO)C(O)CC[C@]2(C)C1CC=C1C(=O)OCC1O` (some centres not stated), the Potency entry in [1], in [2], in assay [3], in assay [14], in [15] and in [5] was “inactive” each time. Further, the Potency result in assay [12], in assay [6], in assay [7], in [8], in assay [9] and in assay [10] was “inactive” throughout. Moreover, the Potency entry in [11] was “inactive”.
Consider `COc1cc(C(=O)NC2CCN(C)CC2)ccc1Nc1ncc2c(n1)N(C1CCCC1)CCC(=O)N2C(C)C`, for which the Potency is 2.43 µM (active) in [1]; 662 nM (active) in assay [2]; 6.07 µM (active) in [14]; 3.72 µM (active) in assay [15]; 1.18 µM (active) in assay [5]; 3430 nM (active) in assay [13]. Moreover, the Potency in [7] is 20.9 µM (active); in assay [8], 2.96 µM (active); in assay [11] it was 14.8 µM (active). In addition, the Potency entry in [3] and in assay [9] was “inactive” throughout.
Turning to `COc1ccc([C@@H]2CNC(=O)C2)cc1OC1CCCC1`, the Potency in [1] was 27.3 µM (active); in [14], 3.04 µM (active); in assay [15] it was 1.32 µM (active); in [7] it was 3.32 µM (active); in assay [8] it was 5.9 µM (active); in assay [11], 3.72 µM (active). Further, the Potency result in [2], in [3] and in assay [5] was “inactive” each time.
